Compounds with a hit are over-represented: about 7.2% of the library has one in this group of screens.
Lassa entry inh = blocks Lassa virus binding to or entry into cells | Lassa virus pseudotype entry inhibition, cell reporter | AID 540256 | 300,000 tested, 1.2% active | Potency, µM (top dose mostly 37.9 µM), for the others: at the top dose activity change, negative = inhibition, hits mostly inhibitors; calls by dose curve; tested in HEK293 cells; also: nearly all actives have a fitted effect of over 50% in size
RE007 growth inh = less growth of the S. pombe RE007 Vpr strain; 360,000 tested, 0.21% active; Potency, µM (series often up to 92.2 µM), inactives show top-dose activity change, negative = less growth, hits mostly inhibitors; S. pombe RE007 Vpr strain, BacTiter-Glo ATP luminescence, 24 h; active = well fitted falling curve with a large enough effect; inconclusive = small, poorly fitted or top-dose-only effect; inactive = no such curve, though single readings can be large or run the other way; also: nearly all actives have a fitted effect of over 50% in size
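Fission yeast RE007 carrying one integrated HIV-1 vpr copy, seeded at OD 0.01 in PMG+AL medium with 23 nL pinned compound. Grown 24 h at 30 degrees; viability read by BacTiter-Glo luminescence after 5 min.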
FMDV inh = blocks foot and mouth disease virus; Potency, µM (titrated, usually from 57.9 µM), without a hit: at the highest dose activity change, negative = inhibition, actives largely listed as inhibitors; 410,000 tested, 1.2% active; AID 1159524; FMDV antiviral cell-based qHTS; calls by dose curve; tested in HEK293T cells; also: read-out not given here; nearly all actives have a fitted effect of over 45% in size
MARV entry inh = blocks Marburg virus binding to or entry into cells | Marburg virus pseudotyped entry inhibition, cell reporter | Potency, µM (top dose mostly 37.8 µM), for the others: top-dose activity change, negative = inhibition, hits mostly inhibitors | 300,000 tested, 1.8% active | AID 540276; calls by dose curve; tested in HEK293 cells
Sm TGR inh = blocks Schistosoma mansoni thioredoxin glutathione reductase | Q962Y6 | purified TGR, DTNB reduction, TNB absorbance 405 nm | Potency, µM (top dose mostly 114 µM), for inactives: top-dose activity change, negative = inhibition, most hits filed as inhibitors | 360,000 tested, 3% active | AID 485364; also: nearly all actives have a fitted effect of over 60% in size
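First, TGR (20 nM dispensed) and NADPH were mixed with compound. Second, a 15 min room-temperature incubation followed. Third, further NADPH and then DTNB were added to start the reaction. Finally, TNB absorbance was monitored kinetically.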
HCV inh = inhibitors of hepatitis C virus infection. Huh7.5.1 HCVcc-Cre infection, luciferase reporter, 44 h. Potency, µM (top dose mostly 41.8 µM), inactives show at the top dose activity change, negative = inhibition, usual class: inhibitors. 340,000 tested, 3.4% active. AID 651820
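HCVcc-Cre virus at an moi near 0.5 was added right after compound to cells cultured 4 h from seeding (1,000 cells/well). Luciferase activity was determined 44 h later, 15 min after substrate addition at RT.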
Starred values were filed as active, the others as inactive; ? = inconclusive; . = not tested or not shown; [ ] = dose if it differs, or a comment. Unless noted, calls follow the shape of the dose curve; as a rule, active = well fitted curve in the direction sought with a large enough effect; inconclusive = small, poorly fitted or top-dose-only effect, or another doubt; inactive = no such curve, though single readings can be large; an effect the other way counts as inactive or inconclusive. % is scaled to controls: 0 for no effect and ±100 for the full control effect; potency is read from the fitted curve at half-maximal effect.

SMILES | Lassa entry inh | RE007 growth inh | FMDV inh | MARV entry inh | Sm TGR inh | HCV inh
N#CCSc1nc(Nc2ccc3c(c2)OCO3)c2ccccc2n1 | -17% | -13% | 22µM* | ? | 11% | 8.9µM*
CCOc1ccc(CCNC(=O)c2nn(C)c3c2CS(=O)(=O)c2ccccc2-3)cc1OCC | ? | 1% | -1% | ? | -1% | 6.3µM*
O=C(CSc1ccc(Cl)cc1)Nc1ccc(NC(=O)c2ccco2)cc1 | -6% | -1% | . | 7% | 6% | 7%
CNS(=O)(=O)c1cn(CC(=O)Nc2ccc(C)cc2C)cc1S(=O)(=O)NC | 9%[46.1 µM] | . | -3% | . | 27% | .
CC(C)COCC1CC2(CC(C)(c3csc(N)n3)OC2=O)C(=O)O1 (centres undefined) | 0% | -12% | 9% | 20% | ? | 10%
CCOC(=O)c1cc(C#N)c(C)nc1N(CC)CC | 5.6µM* | -6% | -11% | -19%[46.1 µM] | -8% | ?
CCN(CC)c1ncn(Cc2c(Cl)cccc2Cl)c2ncnc1-2 | ? | -8% | ? | 1%[46.1 µM] | 5% | ?
N#C/C(=C\c1ccco1)C(=O)NCc1ccccc1 | . | 0% | 16% | . | 8% | -2%
CC(CCN1CCCc2nc(C)c(C)cc21)=NO[C@H](C)CN1CCCc2nc(C)c(C)cc21 | . | . | . | -41%[14.2 µM] | . | .
CC(=O)Nc1ccc(N2CCC(C)CC2)c([N+](=O)[O-])c1 | 1%[46.1 µM] | -1% | 13% | 7%[46.1 µM] | -2% | 13%
CCNc1nc(N2CCCC2)nc(N2CCCC2)n1 | -7%[46.1 µM] | -12% | -21% | ? | . | 11µM*
O=C(NCCc1ccc(Cl)cc1)c1ccc(CS(=O)Cc2ccc(Cl)cc2)o1 (centres undefined) | ? | 0% | -29% | ? | -21% | ?
Cc1ccsc1CN(C(=O)COc1cccc(C)c1C)C1CCS(=O)(=O)C1 (centres undefined) | 4%[46.1 µM] | . | -9% | -35%[46.1 µM] | 9% | .
COc1cc(NC(=O)COc2cc(O)c3c(c2)OC(C)(C)CC3=O)cc(OC)c1OC | . | 0% | 4µM* | . | -13% | 0.32µM*
CN(C)c1ccc(CN(C(=O)/C=C/c2ccco2)C2CCS(=O)(=O)C2)cc1 (centres undefined) | 1% | 4% | -18% | -10% | 25µM* | ?
CCN(C(=O)C1CCN(c2nc(-c3ccc(OC)cc3)no2)CC1)c1ccccc1 | . | 20% | ? | . | 11% | 10µM*
CC(=O)N1CC(C)Sc2ccc(S(=O)(=O)NCCc3ccc(C)cc3)cc21 (centres undefined) | . | 1% | -14% | . | -11% | 11µM*
COC(=O)c1ccc(/C=C2/SC(=S)N(CCCC(=O)Nc3ccccn3)C2=O)cc1 | -15% | -10% | -4% | ? | 5% | 0%
CCOc1cc(/C=C2/NC(=O)N(Cc3ccccc3F)C2=O)ccc1O | -25% | 13% | -13% | 16µM* | ? | 10µM*
O=C1c2ccccc2-c2onc3ccc(Oc4ccccc4)c1c23 | 10µM* | ? | ? | ? | 6.3µM* | ?
CCc1cccc(NC(=O)c2c(C)oc3ncnc(N4CCCCC4)c23)c1 | 1%[46.1 µM] | . | ? | . | 4% | .
CCCC(=O)N1CCN(c2ccc(NC(=O)c3ccc(N4CCCC4)c([N+](=O)[O-])c3)cc2Cl)CC1 | 0% | -19% | ? | ? | . | ?
Cc1ccc(C)c(C(=O)CSc2nnnn2C(C)C)c1 | 3% | -12% | 32% | -1% | 4% | ?
Clc1ccc2[nH]c3c(N4CCC5(CC4)OCCO5)ncnc3c2c1 | 10µM* | -9% | ? | 10µM* | 16% | 13µM*
NC(=O)C1=C[C@H](c2ccc3c(c2)OCO3)C[C@H](OCc2ccc(CO)cc2)O1 | . | 12% | 56% | . | 56µM* | 8%
SMILES | Lassa entry inh | RE007 growth inh | FMDV inh | MARV entry inh | Sm TGR inh | HCV inh
Cc1cc(-c2ccc(N=Nc3ccc4c(S(=O)(=O)O)cc(S(=O)(=O)O)c(N)c4c3O)c(C)c2)ccc1N=Nc1ccc2c(S(=O)(=O)O)cc(S(=O)(=O)O)c(N)c2c1O | ? | . | 32µM* | ? | . | .
NC(=O)C1CCN(C2=C(Cl)C(=O)c3ccccc3C2=O)CC1 | ? | -22% | 22µM* | ? | 0.45µM* | 2.5µM*
Cc1ccc(C)c(N2CCN(C(=O)C(C)n3nc(C)c4sc5ccccc5c4c3=O)CC2)c1 (centres undefined) | 0%[46.1 µM] | . | 0% | 1%[46.1 µM] | -7% | .
CC1CCCN(C(=O)C(C)Nc2cc(Cl)ccc2N2CCOCC2)C1 (centres undefined) | 9%[46.1 µM] | -10% | -14% | -9%[46.1 µM] | 40µM* | -8%
Cc1c(Cl)cccc1NC(=O)CCS(=O)(=O)c1cccc2nsnc12 | -18%[46.1 µM] | . | 2% | 8%[46.1 µM] | -25% | .
C=Cc1ccc(C(=O)N2CCc3c(cnc(C)c3CNC(=O)c3ccc4c(c3)OCO4)C2)cc1 | . | . | -4% | . | . | .
COc1cc(C2Nc3ccccc3-c3nnc(SCc4ccc(Cl)cc4)nc3O2)ccc1OCC(=O)O (centres undefined) | 5%[46.1 µM] | . | 13% | 3%[46.1 µM] | -2% | .
Cc1ccc(C)n1-c1ccc(C(=O)N/N=C/c2ccncc2)cc1 | . | ? | -8% | -19%[46.1 µM] | 25µM* | -3%

Compound activity: PubChem, National Center for Advancing Translational Sciences (NCATS)
